# Data as given in PubChem BioAssay AID504904 (The Scripps Research Institute Molecular Screening Center, 2011).
# The list shows a part of the results. Activity calls are given as the source filed them. Rule as the data show it: active = activation above about 18%; inactive = the rest.
# Target: Mu-type opioid receptor (Homo sapiens) + Delta-type opioid receptor (Homo sapiens) (UniProt P35372+P41143)
# Test: OPRM1-OPRD1 heterodimer formation agonism – cell-based, luminescence, confirmation (AID 504904);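 also: 0% = vehicle-treated cells and 100% = reference agonist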
# Conditions: cells, MOR-DOR heterodimerization, luminescence complementation; at 9.3 µM; active compounds read high
# Mu-type opioid receptor (Homo sapiens) + Delta-type opioid receptor (Homo sapiens), sequence (P35372 whole entry, looked up): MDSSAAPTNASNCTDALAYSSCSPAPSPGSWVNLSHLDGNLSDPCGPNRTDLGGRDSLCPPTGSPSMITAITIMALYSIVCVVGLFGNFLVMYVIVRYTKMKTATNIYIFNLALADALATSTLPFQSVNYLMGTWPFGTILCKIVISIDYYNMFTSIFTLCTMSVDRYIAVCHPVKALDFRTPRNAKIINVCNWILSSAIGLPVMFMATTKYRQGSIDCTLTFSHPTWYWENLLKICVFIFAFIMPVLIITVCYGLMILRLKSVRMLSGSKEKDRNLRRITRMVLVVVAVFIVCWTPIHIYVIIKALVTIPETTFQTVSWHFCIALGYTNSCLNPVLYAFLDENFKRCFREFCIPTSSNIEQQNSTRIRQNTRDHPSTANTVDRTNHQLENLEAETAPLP
# Mu-type opioid receptor (Homo sapiens) + Delta-type opioid receptor (Homo sapiens), sequence (P41143 whole entry, looked up): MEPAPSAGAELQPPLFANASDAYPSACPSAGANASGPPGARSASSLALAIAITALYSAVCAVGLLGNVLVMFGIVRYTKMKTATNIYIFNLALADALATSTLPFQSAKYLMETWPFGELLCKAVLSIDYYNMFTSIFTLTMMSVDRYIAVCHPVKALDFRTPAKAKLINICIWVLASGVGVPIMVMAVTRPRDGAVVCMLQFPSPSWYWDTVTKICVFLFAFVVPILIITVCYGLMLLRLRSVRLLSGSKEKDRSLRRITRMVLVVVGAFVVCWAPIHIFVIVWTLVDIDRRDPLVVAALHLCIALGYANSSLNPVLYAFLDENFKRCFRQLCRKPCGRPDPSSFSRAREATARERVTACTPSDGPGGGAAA
row,SMILES,activation
1,COc1ccc(C(CNCC(=O)Nc2ccccc2F)N(C)C)cc1 (stereo unspecified),145% (active)
2,COc1cccc(/C=N/Nc2cc(C)nc(-c3ccccc3O)n2)c1O,-1.59% (inactive)
3,COc1ccc(C2Nc3ccccc3C(=O)N2c2ccc(F)cc2)cc1Cn1nnc2ccccc21 (stereo unspecified),0.83% (inactive)
4,COc1ccc(SC[C@H](Cc2ccccc2)N2CCN(CCc3ccccc3)CCC2=O)cc1,28.3% (active)
5,O=C(NC1=CC(=O)c2ccccc2C1=O)c1ccccc1,7.9% (inactive)
6,CC(OC(=O)/C=C/c1ccccc1)C(=O)Nc1ccc(C(N)=O)cc1 (stereo unspecified),-2.09% (inactive)
7,O=C1N/C(=C/c2cccs2)C(=O)N1Cc1ccc(F)cc1,35% (active)
8,CCOC(=O)C1(CC2CCCCO2)CCN(Cc2nc(-c3cccs3)oc2C)CC1 (stereo unspecified),49.1% (active)
9,Cc1ccc(S(=O)(=O)N(CC(=O)Nc2cccnc2)c2ccc(Br)cc2)cc1,20.6% (active)
10,CN(CC(=O)Nc1ccc(Cl)cc1)C(=O)c1ccc(COc2ccccc2)cc1,0.49% (inactive)
11,Cc1ccc(-n2c(SCC(=O)NCCC3=CCCCC3)nc3n[nH]c(C)c3c2=N)cc1Cl,2.44% (inactive)
12,Cc1cc(C)cc(C(=O)N(CCc2ccccc2)C2=CC3CCC(C2)N3C)c1 (stereo unspecified),137% (active)
13,Cc1ccc(O)c(NC(=S)NC(=O)COc2ccc(Br)cc2)c1,2.92% (inactive)
14,Cc1ccc(Nc2ccccc2N)cc1,3.92% (inactive)
15,CN1C(CC(=O)Nc2ccc(Br)cc2)c2ccccc2CC1(C)C (stereo unspecified),89.7% (active)
16,CC1CCCN(CCOCCOc2ccccc2-c2ccccc2)C1 (stereo unspecified),1.28% (inactive)
17,Cc1ccc(CN(C(=O)c2sc3ccccc3c2Cl)C2CCS(=O)(=O)C2)cc1 (stereo unspecified),24.1% (active)
18,Clc1ccc(COn2c(-c3ccc(Cl)cc3Cl)nc3ncccc32)cc1,2.83% (inactive)
19,CCNS(=O)(=O)c1ccc(NC(=O)Nc2cccc(OC)c2)cc1,3.23% (inactive)
20,CN(C)C(CNC(=O)c1cc2ccccc2o1)c1ccccc1 (stereo unspecified),1.4% (inactive)
21,COCCCNc1nc2c(-c3cccc(C)c3)nnn2c2ccc(Cl)cc12,15.3% (inactive)
